Measured values taken from the supplement of paper PMC12494721.
Counter-ions that a name gives are not always drawn.

Legend:
Settings in all cases: incubation time: 27 h, anaerobic, 37 °C;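 for the amine columns active = adjusted P below 0.05 in both replicates with a change the same way and a mean fold change under 0.8 or over 1.25; inactive = the rest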
[1] = system: Clostridium sporogenes DSM 1664; assay: growth (OD595) fold change vs plate DMSO controls (fold change (ratio)); higher = more growth
In short: (§1)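 To obtain OD, 595 nm absorbance readings were blank-subtracted, corrected for compound background using 20 µM compound solutions in water, and multiplied by a calibration factor of 5. They came from 96-well mGAM cultures grown anaerobically for 27 h at 37 °C and shaken before reading. Growth is the fold change relative to the median of plate DMSO controls. Two biological replicates were averaged, and fold changes above 1.5 were set to NA.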

Escherichia coli IAI1 [2] = assay: as above
In short: as §1

[3] = system: Klebsiella aerogenes DSM 30053; assay: as above
In short: as §1

[4] = system: Ruminococcus gnavus DSM 108212; assay: as above
In short: as §1

[5] = system: Klebsiella aerogenes DSM 30053; assay: fold change of Histamine concentration vs plate DMSO controls (fold change (ratio)); higher = more amine produced, active = hit call of the paper (significant change in both replicates, either direction)
In short: (§2)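 Amines were quantified by LC–triple-quadrupole MS in dynamic MRM mode against external calibration curves, with drift correction within each batch. The samples were whole anaerobic mGAM cultures of four gut bacterial strains, grown for 27 h at 37 °C in 80 µL wells and extracted with cold acetonitrile/methanol with 0.1% formic acid, then centrifuged. Values are reported as fold change over DMSO controls on the same plate. The mean of 2 biological replicates is given.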

[6] = system: Clostridium sporogenes DSM 1664; assay: fold change of Tryptamine concentration vs plate DMSO controls (fold change (ratio)); higher = more amine produced, active = hit call of the paper (significant change in both replicates, either direction)
In short: as §2

[7] = system: Ruminococcus gnavus DSM 108212; assay: as above
In short: as §2

Escherichia coli IAI1 [8] = assay: fold change of Putrescine concentration vs plate DMSO controls (fold change (ratio)); higher = more amine produced, active = hit call of the paper (significant change in both replicates, either direction)
In short: as §2

[9] = system: Klebsiella aerogenes DSM 30053; assay: as above
In short: as §2

Escherichia coli IAI1 [10] = assay: fold change of Cadaverine concentration vs plate DMSO controls (fold change (ratio)); higher = more amine produced, active = hit call of the paper (significant change in both replicates, either direction)
In short: as §2

[11] = system: Klebsiella aerogenes DSM 30053; assay: as above
In short: as §2

[12] = system: Ruminococcus gnavus DSM 108212; assay: fold change of 2-Phenylethylamine concentration vs plate DMSO controls (fold change (ratio)); higher = more amine produced, active = hit call of the paper (significant change in both replicates, either direction)
In short: as §2

Row | Structure (SMILES) | growth [1] | growth (Escherichia coli IAI1 [2]) | growth [3] | growth [4] | fold change of Histamine concentration [5] | fold change of Tryptamine concentration [6] | fold change of Tryptamine concentration [7] | fold change of Putrescine concentration (Escherichia coli IAI1 [8]) | fold change of Putrescine concentration [9] | fold change of Cadaverine concentration (Escherichia coli IAI1 [10]) | fold change of Cadaverine concentration [11] | fold change of 2-Phenylethylamine concentration [12]
1 | CC(CN(C)C)CN1c2ccccc2CCc2ccccc21 (stereo unspecified) [Trimipramine maleate salt] (20 µM) | 0.87 | 0.987 | 0.974 | 0.826 | 0.994 (inactive) | 0.985 (inactive) | 0.998 (inactive) | 0.961 (inactive) | 1.01 (inactive) | 1.04 (inactive) | 1 (inactive) | 1.02 (inactive)
2 | CCN(CCCCOC(=O)c1ccc(OC)c(OC)c1)C(C)Cc1ccc(OC)cc1 (stereo unspecified) [Mebeverine hydrochloride] (20 µM) | 0.955 | 1.25 | 0.995 | 0.632 | 0.903 (inactive) | 1.01 (inactive) | 0.985 (inactive) | 1.15 (inactive) | 1.05 (inactive) | 1.04 (inactive) | 1.02 (inactive) | 1.01 (inactive)
3 | CC(C(=O)O)c1cccc(C(=O)c2ccccc2)c1 (stereo unspecified) [Ketoprofen] (20 µM) | 0.99 | 1.04 | 0.993 | 0.957 | 1.03 (inactive) | 0.984 (inactive) | 1.06 (inactive) | 1.1 (inactive) | 1.01 (inactive) | 1.02 (inactive) | 0.995 (inactive) | 1.12 (inactive)
4 | CC(N)C12CC3CC(CC(C3)C1)C2 (stereo unspecified) [Rimantadine hydrochloride] (20 µM) | 0.858 | 0.975 | 0.955 | 0.786 | 1.01 (inactive) | 0.984 (inactive) | 1 (inactive) | 0.947 (inactive) | 1.01 (inactive) | 1.01 (inactive) | 0.994 (inactive) | 0.987 (inactive)
5 | COc1cc2nc(N3CCN(C(=O)C4COc5ccccc5O4)CC3)nc(N)c2cc1OC (stereo unspecified) [Doxazosin mesylate] (20 µM) | 0.926 | 0.974 | 0.995 | 1.13 | 1.01 (inactive) | 1.1 (inactive) | 0.943 (inactive) | 1.02 (inactive) | 1 (inactive) | 0.983 (inactive) | 0.991 (inactive) | 0.932 (inactive)
6 | CC(C)OC(=O)C(C(=O)OC(C)C)=C1SC=CS1 [Malotilate] (20 µM) | 1.09 | 1.07 | 1.08 | 1.16 | 0.94 (inactive) | 0.958 (inactive) | 0.956 (inactive) | 1.07 (inactive) | 1.04 (inactive) | 0.949 (inactive) | 1.02 (inactive) | 0.88 (inactive)
7 | NC(=O)Cc1cccc(C(=O)c2ccccc2)c1N [Nepafenac] (20 µM) | 1.01 | 1.03 | 1.06 | 1.09 | 0.929 (inactive) | 1.04 (inactive) | 1.06 (inactive) | 0.989 (inactive) | 0.993 (inactive) | 0.962 (inactive) | 1.04 (inactive) | 1.11 (inactive)
8 | CCCC(=O)OCOC(=O)C1=C(C)NC(C)=C(C(=O)OC)C1c1cccc(Cl)c1Cl (stereo unspecified) [Clevidipine] (20 µM) | 0.828 | 1.03 | 1.01 | 1.22 | 1.01 (inactive) | 0.829 (inactive) | 0.902 (inactive) | 1.04 (inactive) | 1.01 (inactive) | 0.985 (inactive) | 0.998 (inactive) | 0.928 (inactive)
9 | COc1c2occc2c(OC)c2c(=O)cc(C)oc12 [Khellin] (20 µM) | 0.981 | 0.994 | 1.03 | 1.11 | 1.06 (inactive) | 1 (inactive) | 1.04 (inactive) | 1 (inactive) | 1.01 (inactive) | 1.02 (inactive) | 0.992 (inactive) | 1.09 (inactive)
10 | NC(CO)C(=O)NNCc1ccc(O)c(O)c1O (stereo unspecified) [Benserazide hydrochloride] (20 µM) | 0.879 | 1.06 | 0.985 | 0.988 | 1.08 (inactive) | 0.965 (inactive) | 1.03 (inactive) | 1.19 (inactive) | 1.03 (inactive) | 0.994 (inactive) | 0.991 (inactive) | 1.03 (inactive)
11 | CC(=O)Nc1c(I)c(NC(C)=O)c(I)c(C(=O)O)c1I [Diatrizoic acid dihydrate] (20 µM) | 1.28 | 1.05 | 1.01 | 0.851 | 1.03 (inactive) | 0.947 (inactive) | 1.05 (inactive) | 1.07 (inactive) | 0.983 (inactive) | 1.01 (inactive) | 0.988 (inactive) | 1.01 (inactive)
12 | CC(N)(Cc1ccc(O)c(O)c1)C(=O)O (stereo unspecified) [(L) Methyldopa] (20 µM) | 0.936 | 0.99 | 1 | 0.89 | 1.06 (inactive) | 1 (inactive) | 1.11 (inactive) | 0.882 (inactive) | 1.06 (inactive) | 0.965 (inactive) | 1.07 (inactive) | 1.26 (active)
13 | CCOC(=O)Nc1ccc2c(c1)N(C(=O)CCN1CCOCC1)c1ccccc1S2 [Moricizine hydrochloride] (20 µM) | 1.09 | 1.08 | 0.995 | 1.06 | 1 (inactive) | 0.989 (inactive) | 0.978 (inactive) | 1.03 (inactive) | 1.01 (inactive) | 1.01 (inactive) | 1 (inactive) | 1 (inactive)
